GLS inh: blocks human kidney-isoform glutaminase activity; 410,000 compounds, 0.21% hits; Potency, µM (top dose mostly 45.5 µM), hits mostly inhibitors; GLS enzymatic activity, qHTS titration; AID 624170
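hKGA in 45 mM KH2PO4 pH 8.2, 0.02% Tween-20 with pin-transferred compounds; 1 mM L-glutamine (stock) plus glutamate oxidase/HRP/Amplex Red coupling added. Fluorescence read initially and after 30 min at RT.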
PLK1 PBD block: blocks phosphopeptide binding to human PLK1 polo-box domain; 360,000 compounds, 2.8% hits; AID 720504; P53350; Potency, µM, hits mostly inhibitors; Plk1 PBD binding of FITC phosphopeptide, fluorescence polarization; further: series mostly up to about 57 µM; nearly all actives have a fitted effect of over 65% in size
PKM2 act: increases activity of human pyruvate kinase M2. AID 1631. P14618. purified PKM2, Kinase-Glo ATP luminescence, activation; response scale: 0% is enzyme alone, no compound. Potency, µM (titrated, usually from 57.5 µM), actives largely listed as activators. 260,000 compounds, 0.34% hits; further: nearly all actives have a fitted effect of over 55% in size
Target sequence (P14618 whole entry, looked up): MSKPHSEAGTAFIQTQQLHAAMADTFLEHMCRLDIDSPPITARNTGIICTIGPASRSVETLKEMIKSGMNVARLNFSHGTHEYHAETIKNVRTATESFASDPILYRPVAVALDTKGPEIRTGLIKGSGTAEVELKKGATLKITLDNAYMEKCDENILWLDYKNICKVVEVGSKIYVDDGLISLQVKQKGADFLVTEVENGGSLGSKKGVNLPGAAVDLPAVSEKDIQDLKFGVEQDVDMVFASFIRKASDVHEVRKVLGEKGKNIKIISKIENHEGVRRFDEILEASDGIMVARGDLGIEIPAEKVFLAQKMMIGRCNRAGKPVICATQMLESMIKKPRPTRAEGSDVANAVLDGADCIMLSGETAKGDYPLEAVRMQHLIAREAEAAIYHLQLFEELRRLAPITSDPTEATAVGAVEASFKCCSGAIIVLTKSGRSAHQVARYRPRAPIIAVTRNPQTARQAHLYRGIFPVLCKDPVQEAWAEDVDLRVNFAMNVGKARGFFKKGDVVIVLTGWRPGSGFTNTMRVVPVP
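Kinase-Glo luminescence reports ATP generated from ADP (0.1 mM) and PEP (0.5 mM) by purified hPK-M2 after 1 h at room temperature, pH 7.2 imidazole buffer; intermediate enzyme activity allows detecting inhibitors and activators.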
VDR inhibitor: blocks the human vitamin D receptor. VDR-SRC2-3 peptide fluorescence polarization, 2 h. Potency, µM, actives largely listed as inhibitors. 400,000 compounds, 0.93% hits. AID 504847
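FP read-out; VDR + SRC2-3 coactivator peptide; 23 nl compound by pintool; 2 h RT incubation; reagents held at 4 deg C, protected from light.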
Mito fusion yeast: mitochondrial division inhibition or fusion activation; Potency, µM (top dose mostly 46.1 µM), hits mostly activators; S. cerevisiae fusion-defective mutant growth rescue, CellTiterGlo 48 h; 320,000 compounds, 0.23% hits; further: nearly all actives have a fitted effect of over 45% in size
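S. cerevisiae fusion-defective temperature-sensitive mutants (e.g. fzo1-1, mgm1-5) grown 48 h at 37C in YPEG (ethanol/glycerol non-fermentable) medium with 23 nl compound per well; growth rescue read as CellTiterGlo luminescence.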
GCN5L2 inh: GCN5L2 (KAT2A) acetyltransferase inhibition; 390,000 compounds, 0.21% hits; GCN5L2 HAT assay, ThioGlo1 CoA-SH fluorescence; Q92830; Potency, µM (highest dose often 58.9 µM), most hits filed as inhibitors
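qHTS, 1536-well. 20nM enzyme, pH 7.5 HEPES/EDTA/Tween-20 buffer; 15 min compound preinc., RT. Start: 75uM H3(1-25), 70uM AcCoA, 50uM ThioGlo1. Read Ex340/Em540 at t=0 (autofluorescence flag) and t=20 min.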
VDR confirm: confirmation of human vitamin D receptor inhibitors; Potency, µM, usual class: inhibitors; 840 compounds, 89% hits; AID 602199; VDR-coactivator inhibition assay, qHTS confirmation; shares compounds with VDR inhibitor
VDR FP: VDR (human) coactivator binding inhibition, fluorescein polarization; AID 602200; 840 compounds, 48% hits; VDR-coactivator binding, fluorescein fluorescence polarization; shares compounds with VDR inhibitor; Potency, µM (highest dose often 57.1 µM), hits mostly inhibitors
VDR bla reporter: VDR (human) inhibition, cell-based beta-lactamase validation; AID 602202; 840 compounds, 23% hits; VDR beta-lactamase reporter cells, FRET ratio; cells co-treated with VDR agonist LG190178; shares compounds with VDR inhibitor; Potency, µM (doses to about 46.1 µM), actives largely listed as inhibitors
VDR viability: cell toxicity, VDR inhibitor hit counter-screen; AID 602204; Potency, µM (titrated, usually from 48.3 µM), actives largely listed as cytotoxic; cytotoxicity counter-screen, cell viability, qHTS; shares compounds with VDR inhibitor; 840 compounds, 18% hits; further: nearly all actives have a fitted effect of over 75% in size
Of the large screens only hits and unclear results are named; the others gave an inactive call (follow-up assays come after a bar, where shown). Shown are actives, neighbours in structure and some others; about 3.4% of the full set was active somewhere. The call rests on the fitted dose curve; in most records, active means well fitted curve in the direction sought with a large enough effect; inconclusive means small, poorly fitted or top-dose-only effect, or another doubt; inactive means no such curve, though single readings can be large; an effect the other way counts as inactive or inconclusive.

OCCNc1ncnc2c1ncn2[C@H]1CN(Cc2ccco2)C[C@@H](CO)O1	none (no result: PKM2 act, VDR inhibitor, Mito fusion yeast, GCN5L2 inh)
CCCCC1CCC(C(=O)N(CCC(C)C)c2c(N)n(CCCC)c(=O)[nH]c2=O)CC1 (stereo not given)	none (no result: PKM2 act, VDR inhibitor, Mito fusion yeast, GCN5L2 inh)
COc1ccc(N2CC(C(=O)Nc3ccccc3C(=O)NCc3ccco3)CC2=O)cc1 (stereo not given)	none
Cc1c(Cc2ccc3c(c2)OCO3)sc(NC(=O)c2cccc3ccccc23)c1C(N)=O	PLK1 PBD block 6µM, VDR inhibitor inconclusive, Mito fusion yeast inconclusive | VDR confirm 10 | VDR FP 14µM | VDR bla reporter inconclusive | VDR viability inactive
COc1ccc(C=C2SC(=O)NC2=O)cc1OC	none (no result: PKM2 act, Mito fusion yeast, GCN5L2 inh)
Cc1ccc(C2=NOC(=O)/C2=C\c2ccccc2)cc1	PLK1 PBD block 3.4µM, VDR inhibitor 32µM (no result: PKM2 act, Mito fusion yeast, GCN5L2 inh) | VDR confirm 7.5 | VDR FP inconclusive | VDR bla reporter inactive | VDR viability inactive
O=C(Nc1cc(S(=O)(=O)N2CCOCC2)ccc1N1CCCCC1)c1ccccc1Br	PLK1 PBD block 4.7µM, VDR inhibitor 89µM (no result: PKM2 act, Mito fusion yeast) | VDR confirm 17 | VDR FP inconclusive | VDR bla reporter inactive | VDR viability inactive
COc1cccc(CN2CCN(C(=O)c3ccco3)CC2)c1OC	none (no result: PKM2 act, Mito fusion yeast, GCN5L2 inh)
Cc1ccc(/C=C/C(=O)c2nc3ccccc3[nH]2)cc1	VDR inhibitor inconclusive | VDR confirm inconclusive | VDR FP inconclusive | VDR bla reporter inconclusive | VDR viability inactive
Cc1nnc(NC(=O)c2nc(S(=O)(=O)Cc3ccccc3)ncc2Cl)s1	VDR inhibitor inconclusive (no result: PKM2 act) | VDR confirm 16 | VDR FP 13µM | VDR bla reporter 2.3µM | VDR viability 4.2µM
O=C(CN1C(=O)c2ccccc2S1(=O)=O)Nc1cc(S(=O)(=O)N2CCCCC2)ccc1Cl	none (no result: PKM2 act)
COC(=O)C1=C(C(=O)OC)[C@@H]2N(C)c3ccc(OC)cc3[C@@]23C[C@@H](C(=O)OC)N(S(=O)(=O)c2ccc(Br)cc2)C3=N1	none (no result: GLS inh, PLK1 PBD block, VDR inhibitor, Mito fusion yeast, GCN5L2 inh)
Cc1cccc(CS(=O)(=O)c2ncc(Cl)c(C(=O)NCc3ccccc3)n2)c1	PLK1 PBD block inconclusive, VDR inhibitor 16µM (no result: PKM2 act) | VDR confirm 4.7 | VDR FP 7.9µM | VDR bla reporter 15µM | VDR viability 23µM
CCCCN1C(=O)C(=Nc2cccc3cnccc23)c2ccccc21	VDR inhibitor 50µM | VDR confirm 15 | VDR FP inconclusive | VDR bla reporter inactive | VDR viability inactive
O=[N+]([O-])c1c(NCCCO)cc(Sc2nc3ccccc3s2)c2nonc12	GLS inh inconclusive, PLK1 PBD block 0.95µM, VDR inhibitor 16µM, GCN5L2 inh inconclusive | VDR confirm 6 | VDR FP inconclusive | VDR bla reporter inconclusive | VDR viability inconclusive
O=S(=O)(Nc1c(S(=O)(=O)c2ccccc2)c2nc3ccccc3nc2n1C1CCCCC1)c1ccccc1	PLK1 PBD block 4.2µM, VDR inhibitor inconclusive | VDR confirm 0.35 | VDR FP 0.35µM | VDR bla reporter inactive | VDR viability inactive
CC(C)(C)c1ccc(-n2nc(C#N)c(Cl)cc2=O)cc1	PLK1 PBD block inconclusive, VDR inhibitor inconclusive | VDR confirm 7.9 | VDR FP 8.9µM | VDR bla reporter 2.6µM | VDR viability inconclusive
CCOc1ccccc1C1NC(c2ccc3c(c2)OCO3)=CC(c2ccccc2O)N1 (stereo not given)	none (no result: GLS inh, PLK1 PBD block, PKM2 act, Mito fusion yeast, GCN5L2 inh)
CC(N=Cc1cccc(O)c1O)c1ccccc1 (stereo not given)	PLK1 PBD block inconclusive, VDR inhibitor 50µM | VDR confirm 20 | VDR FP 10µM | VDR bla reporter 12µM | VDR viability inactive
CCCS(=O)(=O)c1ncc(Cl)c(C(=O)N2CCN(c3ccc(OC)cc3)CC2)n1	VDR inhibitor inconclusive (no result: PLK1 PBD block, PKM2 act, Mito fusion yeast)
COc1ccc2c(CC(=O)OCC(=O)Nc3ccc(C)cc3)coc2c1	none (no result: PKM2 act)
O=C(NCc1ccccc1)c1nc(S(=O)(=O)Cc2ccc(F)cc2)ncc1Cl	VDR inhibitor 32µM (no result: PLK1 PBD block, PKM2 act, Mito fusion yeast) | VDR confirm 3.2 | VDR FP 7.9µM | VDR bla reporter 21µM | VDR viability 19µM
O=[N+]([O-])c1cc(S(=O)(=O)C(F)(F)F)ccc1Sc1nc2ccccc2s1	PLK1 PBD block 13µM, VDR inhibitor 35µM | VDR confirm 9.5 | VDR FP 3.5µM | VDR bla reporter inconclusive | VDR viability inconclusive
O=C(/C=C\c1ccccc1OC(=O)c1ccccc1F)c1cc2ccccc2o1	VDR inhibitor 14µM | VDR confirm inconclusive | VDR FP 3.5µM | VDR bla reporter inconclusive | VDR viability inconclusive
COc1ccc2[nH]c(=S)[nH]c2c1	none
Cc1ccc(NC(=O)c2nc(S(=O)(=O)Cc3ccccc3)ncc2Cl)cc1	GLS inh inconclusive, PLK1 PBD block inconclusive, VDR inhibitor 25µM (no result: PKM2 act) | VDR confirm 19 | VDR FP inconclusive | VDR bla reporter inconclusive | VDR viability inconclusive
COc1ccccc1NC(=O)N(C)C[C@H]1Oc2ncc(C#CCN(C)C)cc2C(=O)N([C@H](C)CO)C[C@H]1C	none (no result: PKM2 act, VDR inhibitor, Mito fusion yeast, GCN5L2 inh)
COC(=O)[C@H](COC(C)(C)C)NC(=O)O[C@@H]1C(=O)c2cc(Br)ccc2O[C@H]1c1cccc(OC)c1	none (no result: GLS inh, PLK1 PBD block, PKM2 act, Mito fusion yeast, GCN5L2 inh)
O=c1[nH]c(/C=C/c2cccc([N+](=O)[O-])c2)c([N+](=O)[O-])c(=O)[nH]1	VDR inhibitor 28µM | VDR confirm 12 | VDR FP 7.1µM | VDR bla reporter inactive | VDR viability inconclusive
O=C1ON=C(c2ccccc2)/C1=C/c1ccc(O)cc1	PLK1 PBD block 1.7µM, VDR inhibitor 35µM | VDR confirm 11 | VDR FP inconclusive | VDR bla reporter inconclusive | VDR viability inconclusive
CCCC(=O)O[C@]1(C(=O)CCl)[C@H](C)C[C@@H]2[C@H]3CCC4=CC(=O)C=C[C@]4(C)[C@@]3(F)C(=O)C[C@@]21C	none (no result: PLK1 PBD block, PKM2 act, Mito fusion yeast)
CC1CCCCN1C(=O)CN1C(=O)NC2(CCCCC2C)C1=O (stereo not given)	none (no result: PKM2 act)
CCOC(=O)CSC1=NC(=O)/C(=C\c2ccc(OC(C)=O)cc2)S1	PLK1 PBD block 2.1µM, VDR inhibitor 20µM | VDR confirm 13 | VDR FP inconclusive | VDR bla reporter inconclusive | VDR viability inconclusive
COC(=O)c1sccc1NC(=O)c1ccccc1	none
O=C(CNC(=O)N1CC(=O)Nc2ccccc21)Nc1ccc(Cl)cc1Cl	none (no result: PKM2 act, VDR inhibitor, Mito fusion yeast, GCN5L2 inh)
CC[N+]1(CC)CCC(=C(c2ccccc2)c2ccccc2)C1C (stereo not given)	none (no result: PLK1 PBD block, PKM2 act, VDR inhibitor, Mito fusion yeast, GCN5L2 inh)
O=C(Nc1ccc(CN2CCOCC2)cc1)c1ccc(Br)o1	none (no result: PKM2 act)
Cn1c(=O)c2c(-c3ccccc3Cl)n(-c3cc(Cl)ccc3O)cc2n(C)c1=O	none (no result: PLK1 PBD block, PKM2 act, Mito fusion yeast)

From PubChem BioAssay
